Source: PubChem BioAssay (NCI)
“And” between values parts separate entries of the source, which are not always exact repeats. Equal values may be shown once. The panel holds about 79,000 compounds, 15% with a hit somewhere; the sample as a whole holds those more often. No stated cut-off is given here; in the data, active means growth inhibition above about 70%; inactive means the rest. Where a SMILES comes first, the peptide text is derived from it. The star is where a group is joined. Cbz = O=C(OCc1ccccc1)*; OBn = c1ccc(CO*)cc1

Assays:
[1] = NCI Yeast Anticancer Drug Screen. Data for the rad50 strain (AID 155);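 further: 0% = growth of vehicle-only cultures of the same strain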; settings: S. cerevisiae rad50 strain growth inhibition, stronger effect = higher value; at 50.0 µM unless noted
Outline: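 A DNA repair-deficient yeast mutant serves as the test organism; compound-induced growth inhibition is calculated against vehicle-treated cells.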

[2] = NCI Yeast Anticancer Drug Screen. Data for the mec2-1 strain (AID 157); settings: S. cerevisiae mec2-1 strain, stronger effect = higher value; at 50.0 µM unless noted
Outline: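 mec2-1 yeast strain, carrying an alteration in DNA damage repair or cell cycle control, was exposed to compounds; growth inhibition was measured relative to vehicle-treated controls.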

[3] = NCI Yeast Anticancer Drug Screen. Data for the sgs1 mgt1 strain (AID 161);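 further: 0% = growth of cultures given vehicle only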; settings: S. cerevisiae sgs1 mgt1 strain, stronger effect = higher value; at 50.0 µM unless noted
Outline: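 This yeast growth screen uses a strain with defined DNA-repair lesions; compound-treated growth is compared with vehicle-treated growth.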

[4] = NCI Yeast Anticancer Drug Screen. Data for the cln2 rad14 strain (AID 165);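 further: 0% = growth equal to vehicle treated cultures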; settings: S. cerevisiae cln2 rad14 strain, stronger effect = higher value; at 50.0 µM unless noted
Outline: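 Yeast carrying cln2 and rad14 alterations (cell cycle control and DNA damage repair) were exposed to compounds. Growth inhibition was measured against vehicle-treated controls.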

[5] = NCI Yeast Anticancer Drug Screen. Data for the bub3 strain (AID 167); settings: S. cerevisiae bub3 mutant strain, stronger effect = higher value; at 50.0 µM unless noted
Outline: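 Inhibition values come from growth of compound-treated mutant yeast normalised to vehicle-treated controls.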

[6] = NCI Yeast Anticancer Drug Screen. Data for the mlh1 rad18 strain (AID 175); settings: S. cerevisiae mlh1 rad18 strain growth inhibition, stronger effect = higher value; at 50.0 µM unless noted
Outline: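 Growth inhibition of the yeast strain was measured after compound exposure and expressed relative to vehicle-treated controls. The strain carries defined defects in DNA damage repair.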

Measured: growth inhibition

CSCCSC
inactive: [1] 10.2% | [2] 4.6% | [3] -0.1% | [4] 13.4% | [5] 3.4% | [6] 3.65%

CC(C)OC(=O)Nc1cccc(Cl)c1F
inactive: [1] 15.9% | [2] -10.8% | [3] -6.2% | [4] -0.75% | [5] 8.2% | [6] 8.65%

COc1cc2c(cc1OC)C1Cc3ccccc3CCN1CC2 (stereo not given)
inactive: [1] -23.4% | [2] -7.1% | [3] -16.8% | [4] -23.8% | [5] -9.95% | [6] -19.4%

CCCCCCCCCCCCCOc1ccc(S(=O)(=O)/N=C(\N)NC(N)=NCCCCCCCCCCCC)cc1
inactive: [1] 2.9% | [2] 12.4% | [3] -2.8% | [4] -1.55% | [5] -4.95% | [6] 8.05%

O=C(O)CCC(=O)N1c2ccccc2CC1c1c[nH]c2ccccc12 (stereo not given)
inactive: [1] -8.45% | [2] -13.9% | [3] -6.55% | [4] 18.6% | [5] 2% | [6] 5.6%

c1ccc(Nc2ccccc2)cc1 (tested in a mixture with another compound)
inactive: [1] 3.1% | [2] 20.2% | [3] 1.95% | [4] 1.6% | [5] 38.7% | [6] 9.8%

COC(=O)C(Cc1ccc(O)cc1)NC(=O)C(CC(=O)OCc1ccccc1)NC(=O)OCc1ccccc1 (stereo not given) (Cbz-Asp(OBn)-Tyr-OMe; configuration not given here)
inactive: [1] -11.3% | [2] -5.95% | [3] -0.7% | [4] -3.45% | [5] -21.4% | [6] 0.55%

Nc1nc2cc3nc(N)c(N)nc3cc2nc1N
inactive: [1] -6.4% | [2] 14.7% | [3] 13.1% | [4] 34.9% | [5] 13.2% | [6] 15.1%

CCCCN(CCCC)C(=O)C(=O)C(C(=O)c1ccc(OC)cc1)c1ccc(OC)cc1 (stereo not given)
inactive: [1] -8.95% | [2] -1.5% | [3] -11.8% | [4] -10.3% | [5] 14.1% | [6] -3.95%

COc1ccc2nc3cc([N+](=O)[O-])ccc3c(NCCCN(CCO)CCO)c2c1
inactive: [1] -6.7% | [2] -1.75% | [3] 6.9% | [4] 1.75% | [5] 7.75% | [6] 2.6%

CC(=O)N(CCC(C)C)CCC(C)C
inactive: [1] 17.9% | [2] 2.3% | [3] 5.5% | [4] 14.3% | [5] -8.05% | [6] -11.2%

Cc1nc(Nc2ccc(Cl)cc2)c2cnn(-c3ccc(Cl)cc3)c2n1
inactive: [1] -1.9% | [2] -2.25% | [3] -7.95% | [4] -41% | [5] -2.3% | [6] -5.05%

Cc1ccc(NC(=O)CC/C(CC(=O)C(C)(C)C)=N/NC(=O)c2cc3ccccc3cc2O)cc1C
inactive: [1] 27.9% | [2] 21.1% | [3] 0.35% | [4] -0.35% | [5] 28.4% | [6] 14.8%

COc1ccc(-n2c(CCC(=O)O)nc3c2C(=O)c2ccccc2C3=O)cc1
inactive: [1] 31.6% | [2] 17.6% | [3] 34% | [4] 49% | [5] 14.7% | [6] 14.2%

COC(=O)C1(C)CCCC2(C)c3cc(OC)ccc3C(=O)CC12 (stereo not given)
inactive: [1] 24.4% | [2] 12.7% | [3] 28% | [4] 5.95% | [5] 19.6% | [6] 21.7%

O=C1NC(N/N=C\C(O)C(O)C(O)CO)=N/C1=C/c1ccccc1 (stereo not given)
inactive: [1] 16.4% and 33.9% | [2] 18.7% and 29.6% | [3] 3.75% and 32.5% | [4] 16.8% and 16.1% | [5] 12.2% and 32.3% | [6] -9.35% and -5.7%

CCCCNC(=S)NNC(=O)c1ccncc1
inactive: [1] -0.35% | [2] 3.65% | [3] -0.55% | [4] 5.5% | [5] 10.7% | [6] 3.45%

Cc1ccc(OCc2ccc([N+](=O)[O-])cc2)cc1
inactive: [1] 1.8% | [2] -12.2% | [3] -12.6% | [4] 13.9% | [5] -16.4% | [6] -16.8%

CC(=O)OCCc1cccnc1/C=N/O
inactive: [1] -12.9% | [2] -22.5% | [3] -1.4% | [4] 20.6% | [5] -16.4% | [6] -5.2%

Cc1ccc(S(=O)(=O)CC(=O)NC(C)C)cc1
inactive: [1] -3.9% | [2] -17% | [3] 4% | [4] 17.2% | [5] 3.2% | [6] 20.8%

O=C1Cc2c(-c3ccc(Cl)cc3)cc(-c3ccccc3)nc2-c2ccccc2N1
inactive: [1] -16.9% | [2] -17.8% | [3] -10.9% | [4] 4.95% | [5] -11.2% | [6] -52%

CC(=O)OCC1OC(n2c(-c3ccccc3)c(N=Nc3ccc(C)cc3)c(C)c(C#N)c2=S)C(OC(C)=O)C(OC(C)=O)C1OC(C)=O (stereo not given)
inactive: [1] -22.6% | [2] -25.1% | [3] -22.9% | [4] 4.05% | [5] -4.9% | [6] 1.1%

CC(C)(C)NSc1nc2ccccc2s1
inactive: [1] -21.8% | [2] 2.45% | [3] -12.7% | [4] 4.2% | [5] -2.5% | [6] -8.5%

O=C1CN(Cc2cccc(Cl)c2)CC(=O)N2Cc3ccccc3CN12
inactive: [1] 34.4% | [2] -1% | [3] 14.2% | [4] -10.8% | [5] 8.9% | [6] -11.5%

CC1(C)OC2C(/C=C\C(=O)c3ccccc3)OC(n3ccc(=O)[nH]c3=O)C2O1 (stereo not given)
inactive: [1] -36.6% | [2] 10.3% | [3] 5.6% | [4] 13.4% | [5] -1.55% | [6] -1.5%

O=C1c2ccccc2NC(O)c2cccn21 (stereo not given)
inactive: [1] 0.3% | [2] 0.2% | [3] -3.75% | [4] -25.9% | [5] 11.4% | [6] -5.45%

c1ccc2nc3c(cc2c1)NCC3
inactive: [1] -2.3% | [2] 5.15% | [3] -14.4% | [4] -22.6% | [5] -8.25% | [6] -20.9%

O=C1CC2(C(=O)O)CC3CC2C(O1)C3I (stereo not given)
inactive: [1] 13.7% | [2] 10.6% | [3] 24.1% | [4] 13.1% | [5] 14.5% | [6] 21.2%

CCOC(=O)Nc1nc2ccccc2n1CN1CCCC1
inactive: [1] -4.7% | [2] -17.9% | [3] -11.3% | [4] 3.65% | [5] 22.4% | [6] 18.8%

CC(=O)CC(=O)c1ccc(C(=O)CC(C)=O)cc1.[Fe]
inactive: [1] -8.1% | [2] -2.35% | [3] -8.3% | [4] 11.7% | [5] 14.4% | [6] 2.15%

C[n+]1cccc(C#N)c1
inactive: [1] 6.55% and 5.2% | [2] 4.6% and -7.45% | [3] -0.95% and 0.4% | [4] -14.8% and -21.6% | [5] 2.3% and -6.65% | [6] -0.5% and 10.1%

CC(Nc1ncc2c(n1)-c1ccccc1OC2)C(=O)O (stereo not given)
inactive: [1] -2.45% | [2] 2.1% | [3] -11.4% | [4] -7.8% | [5] -31.4% | [6] 16.3%

CCCOC(=O)c1ccc([N+](=O)[O-])cc1
inactive: [1] 16.4% | [2] 4.2% | [3] 14.2% | [4] 8.75% | [5] -16.7% | [6] -23.1%

O=S(=O)(NCCN1CCNC1=S)c1ccc(Cl)c(Cl)c1
inactive: [1] -55.5% | [2] -12.7% | [3] -3.25% | [4] -16.7% | [5] -6.2% | [6] -6.6%

CN(CCNC(=O)C1CCCCC1C(=O)O)c1ccccc1 (stereo not given)
inactive: [1] 5% | [2] 22.3% | [3] 1% | [4] 0.15% | [5] 13.6% | [6] -10.2%
